From PubChem BioAssay AID504332 (National Center for Advancing Translational Sciences (NCATS), 2011)
The campaign covered roughly 350,000 compounds. About 31,000 (8.9%) were called active. A call without a number means that no potency is given here. Inconclusive results (about 15%) are left out. Calls come from the whole dose curve; as a rule, active = well fitted inhibition curve with a large enough effect; inconclusive = small, poorly fitted or top-dose-only effect; inactive = no such curve, though single readings can be large or run the other way. Many of the other results were omitted from the sample, so actives are more common in it than they were.

Molecular target: Histone-lysine N-methyltransferase EHMT2 (Homo sapiens) (UniProt Q96KQ7)
Assay: qHTS Assay for Inhibitors of Histone Lysine Methyltransferase G9a; note: nearly all actives have a fitted effect of over 75% in size
Conditions: G9a H3K9 monomethylation, AlphaScreen, 2 h; series mostly up to 59 µM
Outline: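 Signal arises when biotinylated H3K9 peptide, once monomethylated, bridges streptavidin donor and antibody-captured acceptor beads. Enzyme at 20 nM was preincubated 15 min with test compounds; peptide 500 nM and SAM 20 uM then reacted for 2 h.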
Potency is the fitted concentration of half-maximal effect.

Histone-lysine N-methyltransferase EHMT2 (Homo sapiens), sequence (Q96KQ7 913-1193 limits assumed): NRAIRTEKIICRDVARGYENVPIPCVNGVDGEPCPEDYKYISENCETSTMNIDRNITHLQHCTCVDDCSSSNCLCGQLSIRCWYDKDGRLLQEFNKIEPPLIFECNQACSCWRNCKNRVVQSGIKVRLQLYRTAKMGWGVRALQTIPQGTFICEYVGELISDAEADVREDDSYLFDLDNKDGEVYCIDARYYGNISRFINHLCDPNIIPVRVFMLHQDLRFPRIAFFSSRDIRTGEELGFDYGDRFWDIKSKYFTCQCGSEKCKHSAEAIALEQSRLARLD

| Structure (SMILES) | Potency | activity, negative = inhibition |
| --- | --- | --- |
| CCOc1ccc(NC(=O)C2CCN(S(=O)(=O)c3cc(-c4noc(C)n4)ccc3C)CC2)cc1 | inactive | – |
| Cc1cc(C)c(C#N)c(SCc2[nH]nc3c2C(c2ccccc2)C(C#N)=C(N)O3)n1 (stereo unspecified) | inactive | – |
| O=C(CCSCc1ccccc1F)N1CCN(c2ccc(Cl)cc2)CC1 | inactive | – |
| Cc1ccc(Cl)cc1N1CCN(S(=O)(=O)c2cc3[nH]c(=O)c(=O)[nH]c3cc2C)CC1 | inactive | – |
| CCN1N=C(c2ccccc2)CCC1=O | – | 21.7% [at 0.501 µM] (inactive) |
| Clc1ccc(N/N=C/c2cccs2)nn1 | 35.5 µM (active) | – |
| O=S(=O)(c1ccc(Br)cc1)c1nnn2c1nc(N1CCOCC1)c1sccc12 | inactive | – |
| O=C(NCCS(=O)(=O)N1CCN(c2ccc(F)cc2)CC1)c1ccc2c(c1)OCO2 | – | -0.16% [at 102 µM] (inactive) |
| O=C(CN1C(=O)COc2ccc(Cl)cc21)Nc1ccc(N2CCOCC2)cc1 | inactive | – |
| COc1ccc(OCC(=O)N2CCN(C(=O)c3cccs3)CC2)cc1 | inactive | – |
| COc1cccc(Nc2nc3ccccc3c3nncn23)c1 | inactive | – |
| O=S1(=O)CCN2C(=N1)SC1=C2CCN(Cc2ccccc2)C1 | 20 µM (active) | – |
| CCOC(=O)N1CCN(C(c2cccnc2)c2ccc3cccnc3c2O)CC1 (stereo unspecified) | 0.316 µM (active) | – |
| CCOc1ccc(-c2n[nH]c3c2C(c2ccccc2OC)N(c2ccc(Br)cc2)C3=O)cc1 (stereo unspecified) | inactive | – |
| CCC1=C/C(=C\c2ccc3c(c2)OCO3)C(=O)S1 | 11.2 µM (active) | – |
| O=C(Nc1cc(-c2nc3ccccc3o2)ccc1Cl)c1cc([N+](=O)[O-])ccc1N1CCOCC1 | inactive | – |
| C=CCN1CN(S(=O)(=O)c2ccc(OC)cc2)c2nc3ccccc3nc21 | 7.08 µM (active) | – |
| Cc1ccc(CS(=O)(=O)c2ncc(Cl)c(C(=O)Nc3nnc(C)s3)n2)cc1 | 14.1 µM (active) | – |
| Cc1ccc2nc(/C(C#N)=C\c3ccc(OC(=O)c4cccs4)cc3)[nH]c2c1 | – | 7.86% [at 102 µM] (inactive) |
| O=C(CCCCCn1c(=S)[nH]c2ccsc2c1=O)NC1CCCCC1 | 10 µM (active) | – |
| Oc1ccc2ccccc2c1N=Nc1nccs1 | – | 12.3% [at 0.501 µM] (inactive) |
| CC(=O)N1c2ccccc2CC1C(=O)N1CCN(c2ccc(F)cc2)CC1 (stereo unspecified) | inactive | – |

| Structure (SMILES) | Potency | activity, negative = inhibition |
| --- | --- | --- |
| COc1ccccc1CN1CCNC(=O)C1CC(=O)N(C)CC1CCOCC1 (stereo unspecified) | – | 13.6% [at 0.0925 µM] (inactive) |
| COc1cccc(N2CC(NC(=O)c3ccc4ccccc4c3)CC2=O)c1 (stereo unspecified) | inactive | – |
| Cc1nn(CC(=O)O)c(=O)c2cc3cc(F)ccc3n12 | inactive | – |
| COc1ccc(Nc2oc(-c3ccccc3Cl)nc2C#N)cc1 | inactive | – |
| O=C(/C=C/c1c(F)cccc1Cl)Nc1nn[nH]n1 | 39.8 µM (active) | – |
| CCOC(=O)N1CCN(CC(=O)n2c(C)c(C)c3ccccc32)CC1 | 12.6 µM (active) | – |
| Oc1ccccc1N1CCN(C(=S)NCc2ccccc2)CC1 | 31.6 µM (active) | – |
| CN(C)c1ccc(C2Nc3ccccc3C(=O)N2NS(=O)(=O)c2ccccc2)cc1 (stereo unspecified) | 39.8 µM (active) | – |
| COc1ccc(C(=O)N2CCN(c3ncccn3)CC2)cc1S(=O)(=O)N1CCOCC1 | – | 10.4% [at 12.7 µM] (inactive) |
| O=C(Nc1nc(-c2ccc(-c3ccccc3)cc2)cs1)c1cnccn1 | inactive | – |
| COc1ccc(NS(=O)(=O)c2ccc(NC(C)=O)cc2)cc1OC | inactive | – |
| O=C(CNCc1cccs1)Nc1cc(S(=O)(=O)N2CCCC2)ccc1Cl | inactive | – |
| O=C(Nc1ccc(OC(F)(F)F)cc1)c1cc2c(=O)n3ccccc3nc2s1 | inactive | – |
| CC(C)c1ccc(NC(=O)Cn2ncc3ccccc32)cc1 | – | 16.2% [at 102 µM] (inactive) |
| COC(=O)/C(NC(C)=O)=C(\C)c1ccc(Cl)cc1 | inactive | – |
| C[C@@H](NC(=O)c1nc[nH]c1C(=O)N1CCN(C(=O)OC(C)(C)C)CC1)c1ccccc1 | – | 4.62% [at 2.33 µM] (inactive) |
| Cc1cccc(NC(=O)CN2C(=O)c3ccccc3C2=O)c1C | inactive | – |
| CCCCn1c(=S)[nH]c2cc(S(=O)(=O)N3CCCCC3)ccc21 | 1.78 µM (active) | – |
| COCCn1c(CCC(=O)Nc2cc(C)ccc2C)nc2cccnc21 | inactive | – |
| CCc1ccc(NC(=O)Cn2c(=O)n(CCC(=O)NCc3ccc4c(c3)OCO4)c(=O)c3ccccc32)cc1 | inactive | – |
| CC1CN(c2cc(=O)n(Cc3ccc(F)cc3)c(=O)[nH]2)CC(C)O1 (stereo unspecified) | inactive | – |
| COc1cccc(NC(=O)Cn2c(=O)cc(C)c3c(C)nn(-c4cccc(F)c4)c32)c1 | inactive | – |

| Structure (SMILES) | Potency | activity, negative = inhibition |
| --- | --- | --- |
| CC(C)C(=O)NCC(c1cccs1)S(=O)(=O)c1ccc(F)cc1 (stereo unspecified) | inactive | – |
| CC1CCCC(C)N1C(=O)COC(=O)COc1ccccc1C#N (stereo unspecified) | inactive | – |
| c1ccc(CNc2ncnc3[nH]ncc23)cc1 | inactive | – |
| COc1ccc(NS(=O)(=O)c2ccc3oc(SCC(N)=O)nc3c2)cc1 | – | -10.5% [at 102 µM] (inactive) |
| Fc1ccc(Nc2nnns2)cc1 | 10 µM (active) | – |
| CC1(C)O[C@H]2CC(=O)OCC23[C@H]2CC[C@@]4(C)[C@H](c5ccoc5)OC(=O)[C@H]5O[C@]54[C@]2(C)C(=O)C[C@@H]13 (stereo partly specified) | – | 12.6% [at 12.7 µM] (inactive) |
| CCc1cnc2c(c1SCC(=O)N1CCC(C)CC1)c(=O)n(C)c(=O)n2C | inactive | – |
| O=C(N/N=C/c1ccc2c(c1)OCO2)C(=O)N1CCCC1 | inactive | – |
| c1ccc(Cc2ccc(OCCn3ccnc3)cc2)cc1 | inactive | – |
| O=C(Nc1ccccc1Cl)N1CCC(CN2CCCC2)CC1 | inactive | – |
| CCN(C(=O)COC(=O)C1CCN(S(=O)(=O)c2ccc(C)c(C)c2)CC1)C1CCS(=O)(=O)C1 (stereo unspecified) | – | 7.98% [at 2.33 µM] (inactive) |
| CC(=O)Nc1ccc(NC(=O)C(NS(=O)(=O)c2ccc3c(c2)OCCO3)C(C)C)cc1 (stereo unspecified) | – | 15.5% [at 12.7 µM] (inactive) |
| CC(Oc1ccc(F)cc1)C(=O)Nc1cc(S(=O)(=O)N2CCOCC2)ccc1N1CCN(C)CC1 (stereo unspecified) | 11.2 µM (active) | – |
| CCOCCCNC(=O)C(NC(=O)CNC(=O)c1ccccc1)c1ccc(OC)cc1 (stereo unspecified) | 15.8 µM (active) | – |
| NC(=O)NC(=O)C(OC(=O)CCNS(=O)(=O)c1ccccc1)c1ccccc1 (stereo unspecified) | inactive | – |
| CCc1c(C)sc(NC(=O)C2c3ccccc3Oc3ccccc32)c1C(=O)OC(C)C | inactive | – |
| O=C(NCc1cccnc1)C(=O)Nc1nc(-c2ccccc2)cs1 | inactive | – |
| Cc1ccc2[nH]c3c(=O)n(CC(=O)NC(C)C)ncc3c2c1 | inactive | – |
| CC1Cc2ccccc2N1CC(=O)Nc1ccc(S(N)(=O)=O)cc1 (stereo unspecified) | inactive | – |
| CN(CC(=O)Nc1cccc(F)c1)C(=O)C1CC(=O)N(CCc2ccccc2)C1 (stereo unspecified) | inactive | – |
| Cc1ccc(C(=O)Nc2ccccc2F)cc1S(=O)(=O)N1CCOCC1 | inactive | – |
| COc1ccc(Cl)cc1CSc1ncn[nH]1 | inactive | – |

| Structure (SMILES) | Potency | activity, negative = inhibition |
| --- | --- | --- |
| CCN(CC)CCOCCOc1ccc(Cl)c2ccccc12 | inactive | – |
| N#CC1(NC(=O)COC(=O)CSc2ccc(F)cc2)CCCCC1 | inactive | – |
| Cc1ccc(S(=O)(=O)N(CCCN(C)C)Cc2ccc3c(c2)OCO3)cc1 | inactive | – |
| Cc1ccc(C(=O)NCCSc2c(C)[nH]c3ccccc23)cc1C | inactive | – |
| Cc1[nH]n(-c2cccc(Cl)c2)c(=O)c1-c1ccc(Cl)cc1 | inactive | – |
| COc1ccccc1N1CCN(Cc2ccc(OC)c3ccccc23)CC1 | 8.91 µM (active) | – |
| COc1ccc(CCNC(=S)N2CCN(S(=O)(=O)c3ccc(F)cc3)CC2)cc1 | – | -16.1% [at 0.501 µM] (inactive) |
| COc1ccccc1OCCNC(=O)c1cc([N+](=O)[O-])cc([N+](=O)[O-])c1 | – | -33.4% [at 102 µM] (inactive) |
| CN(CC(=O)NCc1cccnc1)S(=O)(=O)c1cc(Cl)ccc1Cl | inactive | – |
| Cc1c(-c2ccccc2)cn2c1-c1ccc(C)n1CC2 | 44.7 µM (active) | – |
| CCC(C(=O)OC)n1cnc2scc(-c3ccc(C)cc3)c2c1=O (stereo unspecified) | inactive | – |
| COc1cc(OC)c(N2CC(C(=O)Nc3cc(Cl)ccc3N3CCOCC3)CC2=O)cc1Cl (stereo unspecified) | inactive | – |
| CC(CCc1ccccc1)NC(=O)COC(=O)c1ccc(F)cc1 (stereo unspecified) | inactive | – |
| O=C(NCCc1ccccc1)C1CCN(S(=O)(=O)c2ccc(Br)s2)CC1 | inactive | – |
| CCc1nnc(NC(=O)c2c(O)c3c([nH]c2=O)CCCC3)s1 | inactive | – |
| O=C1[C@H]2[C@@H](c3ccc(F)cc3)N3C(=O)N(c4ccc(C(F)(F)F)cc4)C(=O)[C@@]3(Cc3ccccc3)[C@H]2C(=O)N1C1CCCCC1 | – | 1.06% [at 12.7 µM] (inactive) |
| CC1=C(C(=O)OCc2ccc(C)cc2)C(c2c(Cl)cccc2Cl)CC(=O)N1 (stereo unspecified) | inactive | – |
| COc1cccc(NC(=O)Nc2ccc3c(c2)N(C)C(=O)c2ccccc2S3)c1 | inactive | – |
| O=C(Nc1ccccc1)O/N=C1\CCCCC1c1ccc([N+](=O)[O-])cc1[N+](=O)[O-] (stereo unspecified) | inactive | – |
| CCCc1ccc(OCCNC(=O)c2ccco2)cc1 | inactive | – |
